# In the library only some 0.71% were active in any assay of this set; here they are far more common.
# GALK inh: inhibitors of human galactokinase | Purified GALK, Kinase-Glo residual ATP luminescence | Potency, µM (top dose mostly 57.5 µM), for the others: at the top dose activity change, negative = inhibition, most hits filed as inhibitors | P51570 | 270,000 tested, 0.007% active | AID 1868; further: potency means the concentration at half of the fitted maximal effect
#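 GALK at 5 nM final was combined with compound, 35 uM ATP and 100 uM galactose in HEPES pH8.0 with MgCl2 and DTT. The reaction ran one hour at room temperature before luminescent ATP detection.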
# PI4K2A inh: inhibitors of human PI4K2A. 420,000 tested, 0.13% active. purified PI4K2A, ADP-Glo luminescence, 1 h; active compounds read low. Q9BTU6. activity change, negative = inhibition, % at 76.9 µM; in the data active means activity change below about -50%; inconclusive means mostly about -30% to -49%;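 further: -100% = wells without enzyme as full effect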
#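 Compounds are screened against recombinant PI4K2A using PI as substrate and ATP, the latter dispensed at 300 microM. Reactions run one hour at ambient temperature before ADP-Glo detection; full inhibition defined by wells lacking enzyme.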
# USP2a block: blocks human ubiquitin-specific protease USP2a; O75604; USP2 core, Ub-CHOP2 coupled fluorogenic reporter, 485/531; Potency, µM (series often up to 38.3 µM), for inactives: top-dose activity change, negative = inhibition, usual class: inhibitors; 330,000 tested, 0.01% active;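 further: potency means the concentration at half of the fitted maximal effect; plate controls were DMSO wells for no effect and full inhibition by NEM control for full effect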
#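 Deubiquitinase activity read as fluorescence (485/531 nm) after Ub-CHOP2 cleavage activates the enterokinase reporter on its substrate; USP2 core 10nM, Ub-CHOP2 and substrate 25nM each, 30min compound preincubation then 60min RT; data normalized to NEM, curves fitted.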
# Eya2 phos inh: blocks the phosphatase activity of human Eya2 | O00167 | recombinant Eya2, OMFP fluorescence dephosphorylation (OMFP is methylfluorescein phosphate) | Potency, µM (doses to about 76.9 µM), inactives show top-dose activity, negative = inhibition, hits mostly inhibitors | 330,000 tested, 0.006% active; further: potency means the concentration at half of the fitted maximal effect
#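 Eya2 (0.2 uM) preincubated 10 min at ambient with compound, then OMFP substrate added at 50 uM; 10 min reaction in 50 mM HEPES pH 7.5, 50 mM NaCl, 5 uM MgCl2, 0.05% BSA, 1 mM DTT. Fluorescence read at Ex 485/Em 525 nm.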
# Coupling enz: coupling enzyme interference in Giardia aldolase counter-screen; activity change, negative = inhibition, % at 58.2 µM, hits read low; 290,000 tested, 0.67% active; coupling enzyme system counterscreen, AmpLite Red fluorescence; in the data active means activity change below about -30%
#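 Final compound at 57.5 uM, incubated 10 min at RT with coupling enzyme reagent (glyceraldehyde-3-phosphate), then 20 min with substrate and AmpLite Red detection. Fluorescence read at 525/598 nm; tests interference with the coupling assay, not aldolase inhibition.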
# USP1 inh: blocks the human USP1/UAF1 deubiquitinase complex | O94782 | recombinant USP1/UAF1, Ub-Rhodamine cleavage fluorescence | Potency, µM (top dose mostly 57.1 µM), without a hit: at the highest dose activity change, negative = inhibition, usual class: inhibitors | 390,000 tested, 0.23% active | AID 743255; further: potency means the concentration at half of the fitted maximal effect; nearly all actives have a fitted effect of over 60% in size
# Target sequence (O94782 whole entry, looked up): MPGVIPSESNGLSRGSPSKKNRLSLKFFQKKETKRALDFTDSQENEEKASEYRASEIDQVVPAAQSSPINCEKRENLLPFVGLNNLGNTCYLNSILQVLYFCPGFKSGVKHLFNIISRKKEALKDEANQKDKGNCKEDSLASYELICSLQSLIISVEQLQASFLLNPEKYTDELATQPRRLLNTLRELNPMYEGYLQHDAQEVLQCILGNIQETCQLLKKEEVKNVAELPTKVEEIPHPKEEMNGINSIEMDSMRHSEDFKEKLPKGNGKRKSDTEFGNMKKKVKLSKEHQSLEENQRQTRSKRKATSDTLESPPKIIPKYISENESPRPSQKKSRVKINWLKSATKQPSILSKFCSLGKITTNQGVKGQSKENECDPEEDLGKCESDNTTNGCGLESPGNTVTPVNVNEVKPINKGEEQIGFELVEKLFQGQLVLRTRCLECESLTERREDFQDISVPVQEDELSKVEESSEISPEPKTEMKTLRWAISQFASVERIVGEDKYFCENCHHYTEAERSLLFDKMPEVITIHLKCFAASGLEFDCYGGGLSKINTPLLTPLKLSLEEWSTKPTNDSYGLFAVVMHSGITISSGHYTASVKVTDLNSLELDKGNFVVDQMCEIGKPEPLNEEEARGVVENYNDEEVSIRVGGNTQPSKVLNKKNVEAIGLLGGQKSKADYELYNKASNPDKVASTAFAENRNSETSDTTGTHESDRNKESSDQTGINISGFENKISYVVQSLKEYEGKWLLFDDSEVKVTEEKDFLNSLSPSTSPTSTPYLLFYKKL
#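 Step one: compound is pinned into 1nM USP1/UAF1 in HEPES pH 7.8 buffer with TCEP. Step two: 15 min room-temperature incubation. Step three: Ub-Rho (150nM final) starts cleavage, tracked by fluorescence over six one-minute reads.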
# An asterisk follows results filed as active; i = inactive; ? = inconclusive; · = not tested or not shown; ! = not active in a repeat. Unless noted, the call rests on the fitted dose curve; in most records, active means well fitted curve in the direction sought with a large enough effect; inconclusive means small, poorly fitted or top-dose-only effect, or another doubt; inactive means no such curve, though single readings can be large; an effect the other way counts as inactive or inconclusive. Unless noted, on the % scale 0 is the no-effect control and ±100 the full control effect.
SMILES,GALK inh,PI4K2A inh,USP2a block,Eya2 phos inh,Coupling enz,USP1 inh
COc1ccc(OCC2CN3C(CCC(C)C3c3ccc(Br)cc3)C(=O)O2)cc1 (centres undefined),·,·,·,·,-2,·
Nc1cc(=O)[nH]c(SCC(=O)NC2CCCc3ccccc32)n1 (centres undefined),1%,-6,5%,2%,2,-10%
CCN(CC)c1ccc2cc(C(C)=O)c(=O)oc2c1,-1%,-4,?,29%,-1,?
CC1=C(CC(=O)c2ccccc2)C(=O)c2ccccc2C1=O,-9%,2,0%,12%,-36*,-23%
COc1cc(C(c2c(C)[nH][nH]c2=O)c2c(C)[nH][nH]c2=O)ccc1OCc1ccc([N+](=O)[O-])cc1,0%,-6,?,17%,-35*,-23%
O=c1oc2ccccc2cc1-c1nc2c(s1)CCc1ccccc1-2,0%,-2,-1%,-5%,-81*,-24%
O=C(N/N=C/c1c(O)ccc2ccccc12)c1cccnc1,3%,5,12%,9%,0,-29%
C[C@](N)(Cc1ccc(O)c(O)c1)C(=O)O,·,?,?,2%,-58*!,-13%
CCOC(=O)CCCNC(=O)N1CCc2nc(-c3ccc(OC)cc3C)c3c(c2C1)CO[C@@H](c1ccccc1)C3,·,·,·,·,0,·
Cc1nc2ccccc2c(=O)n1/N=C/c1ccccc1O,6%,0,3%,-16%,2,-28%
COC(=O)C(Cc1ccccc1)NS(=O)(=O)c1cc(Br)ccc1Br (centres undefined),·,·,·,·,0,·
COC1=CC(=O)C(C(=O)c2ccccc2)=CC1=O,·,·,·,·,-67*,·
C=CCN1C/C(=C/c2ccccc2)N2C(=O)CC(c3ccccc3)N=C12 (centres undefined),·,-5,·,·,·,·
C/C(Cn1nnc([N+](=O)[O-])n1)=N\NC(=O)c1cccc(Cl)c1,-4%,3,2%,-6%,-36*,-8%
CC(CC1c2ccccc2CCc2ccccc21)CN(C)C (centres undefined),·,0,·,·,·,·
CCOc1ccc(-c2ccc(SC)nn2)cc1,13%,-85*,0%,17%,1,-17%
COc1ccc(-c2ccc(NC(=O)c3ccco3)cc2)nn1,·,-53*,1%,-29%,·,-1%
Cc1cc(O)c(C=O)c2c1C(=O)Oc1c(C)c(O)c3c(c1O2)C(O)OC3=O (centres undefined),·,·,·,·,6,·
O/N=C1\CCCc2oc3c(c21)CCCC3,2%,1,-2%,-12%,-31*,-5%
O=C(Nc1cccc(-c2cnc3ccccc3n2)c1)c1ccco1,1%,8,-4%,-4%,2,-17%
CC1=Nc2ccccc2/C1=C\c1nc(-c2ccc(F)cc2)oc1O,2%,5,-7%,8%,-1,28µM*
COc1ccc(NC2=C(NCCO)C(=O)c3ccccc3C2=O)cc1,4%,?,-1%,-7%,-43*,25µM*
COc1ccc2[nH]c(=O)c(CNc3ccccc3OC)cc2c1,0%,-2,3%,-3%,-34*,-20%
N=C(N)SCc1ccccn1,2%,-1,2%,10%,-80*,-13%
Cc1ccc(S(=O)(=O)Nc2cccc3ncccc23)s1,0%,-11,1%,10%,-40*,-23%
O=C(NC1=C(Nc2ccc(F)cc2)C(=O)c2ccccc2C1=O)c1ccc(Cl)cc1,-3%,-17,-4%,-18%,-42*,?
COc1cc(OC)c(NC2=CC(=O)C(=O)c3ccccc32)cc1Cl,·,-5,-2%,-24%,-50*,18µM*
O=c1oc2ccccc2c(Nc2cc3ccccc3cc2O)c1[N+](=O)[O-],-2%,-5,-1%,5%,-56*,-27%
O=C(/C=C/c1ccc(O)c(O)c1)O[C@H](Cc1ccc(O)c(O)c1)C(=O)O,-3%,·,?,3%,-35*,·
